In PubChem BioAssay AID1508600 (Functional Genomics Laboratory (NCATS/FGL), 2020) one finds z-score data, which are given here for 108 sequences.

About 3,700 (7%) of roughly 53,000 sequences were called active. Many of the other results were omitted from the sample, so actives are more common in it than they were. A number with no mark means an inactive call.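 The calls were made as follows: active = gene knockdowns whose robust z-score for IL-1 alpha signal is at least 2 or at most -2, so actives lie on both sides; inactive = the rest.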

The nature of this test: Components of the Cytosolic LPS Sensing Pathway: Gene Identification via Genome-wide siRNA Screen.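 Also: robust z of the log signal after scaling to non-targeting control siRNA wells of the plate.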 As to conditions: RAW264.7 macrophages, IL-1a HTRF, actives lie on both sides, screened at 100 nM (by protocol), cells primed 5 h with Pam3CSK4 first. The procedure, abridged: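 IL-1a HTRF of supernatants after 24 hour LipidA transfection of Pam3CSK4-primed (5 hours) RAW264.7 cells, 48h post-siRNA transfection (100 nM). Scores: percent of plate negative-control median, then log-based robust z-score.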
In general terms: TR-FRET usually uses a lanthanide donor and a delayed reading to cut background.
On to GGUCAUCAACGUGCUAGAGTT against Nucb1, for which the z-score was -1.3.
The same measure for GCUGCAUAGACUCAUGGUUTT against Znrf1: -0.408; for GGUUGAUGAAAAAACUGUATT against Itsn2: 0.755.
The same measure for GGAGCAGGAGAAAAUUUUGTT against Olfr437: -0.0124; for GGGCUAUCUUCUGAUUGGCTT against Zp3r: -2.45 (active).
Regarding GGUGAUUUAUUCAGUUCAATT against Lmbrd2, the z-score is -1.13.
As for CCAGAAUGUAAAACAACCGTT against Zfp365, the z-score was 0.588.
GCUAAGUUUCACCCAAAGGTT against Dennd2c: the z-score is 1.42.
The same measure for GGGAUUGGCUACGACUUCATT against Cbs: 2.06 (active); for GGACUUCUUACUGGAAUCATT against Slc5a12: 0.944; for GGAACACAAAAGCAAAGAUTT against Prpf38b: 2.2 (active).
Then GGAAAAACUGUGCAAAUAATT against Krt75, with 1.26; and GCUAACUGCACUCCGAGAUTT against Asap1, with -0.266.
Then GGACUCACAGAAAUUUCCATT against Slc36a1, with -1.53.
Consider GCACUAGCUAAUAAUGCAATT against Oxsm, for which the z-score is -1.54.
As to GGCUGUCUUUGUUCCAGUATT against Tnfrsf10b, the z-score was 0.218.
Then CCAGUAAACCGAGACCAUUTT against Nsfl1c, with 2.02 (active); and GGACCGGUGUCUAAUCAGCTT against Capn10, with 1.75; and GCCAAUCUGAACUUGUGUUTT against Plet1, with -0.931.
Turning to GGGCCAAACCCAGAACUAUTT against Sema4g, the z-score is 1.5.
The same measure for GGAAGAAGCCACCAUGUACTT against Pbx4: -1.75.
In the case of GGGUACGUGAAGAAACUUCTT against Meig1, the z-score was -2.23 (active).
The same measure for GGAAGACACAUUUUUCCAUTT against Serpinb9e: 0.733; for GGGCCCAGAUUUCAAUGGGTT against Car14: 0.379.
For the sequence GGUAUCUUUAGGUUUCUGGTT against Vmn2r37, the z-score was 0.499.
Then GCAUCAGAGAAGUGCGAGCTT against Pafah2, with -0.0121; and GGAAGAAUGUGGGUAAAGATT against Gimap9, with -2.01 (active).
The same measure for GAGUCUUACAUCAAGAAGATT against 9230106D20Rik: 0.538; for CCUUUGAAAAAGCUUGCCATT against Tor1aip2: 0.0385; for GGUUAAUUCCAACAAAGCATT against Orc4: -0.529.
Then GUUCUGCUUUUUGUCAUAUTT against Olfr1431, with -0.79.
Turning to GCCGAGAGGGAUGUGUAUATT against Psmb1, the z-score was -2.54 (active).
Then GGCUGGUGUAAUCGAAACATT against Ttc39c, with 0.0501; and CCAAACAGGCUUUUUUCCUTT against Snx31, with -0.712.
Then CCGUAUUUGUGCUGUGUCUTT against Olfr275, with -1.53; and GGGUCUCUUGUGGUACAUCTT against Cln3, with 3.41 (active); and GCUAAAGAUGAGCGUACAUTT against Myh10, with 1.44.
The same measure for GGGAUUAAAAUCCUAUCUUTT against Eva1a: 0.857.
For GGAUAUCCUUUCAAUAGAATT against Mcf2, the z-score is -0.225.
Then GGAAAGAUGUCAAAGAAAUTT against Gnat2, with -1.14.
The same measure for GCACGAAGAACCACACAAGTT against Sp110: 2.37 (active); for GGUUCUACCUCAAGAUGUUTT against Srd5a2: 0.0188.
Then GGUGAUGCUGGAAUCUUCCTT against Svop, with 0.216; and GGAGAUUCUGUGCAAUGCATT against Dnajc12, with -0.0758; and GGAAAACAAGAGGUGAUCUTT against Bfar, with -1.62.
As to GGGUUUAUGGGCAUGUCCCTT against Adipor2, the z-score was -0.964.
With CCCUGUUACGAAGUUUAACTT against Slc17a7, the z-score is -1.27.
Then GGUCCUAUUUCGGAGCUUUTT against Tnfsf14, with 0.365; and CCAGAUACUUCUCAUGGCGTT against Dipk1b, with -0.0671.
The same measure for GGAAAUCCUGGGACAGAACTT against Htatip2: -2.42 (active).
The same measure for GGACUUUCGUGAGAGAUUUTT against Fpr2: 1.16; for GCCGCUACACAUCAAACCATT against Zc3h3: -0.336.
As for GGAUUCAAGCAUCGGAUUGTT against Adamts6, the z-score is 1.11.
Then GGUGCUGCACAAAUACAUATT against Eef1aknmt, with 0.715; and GGAAGUUGGUGAGCUGGUATT against Ccl17, with 2.4 (active).
Then GGGUCCUAAGACUAUUGAUTT against Eif4g1, with 0.274.
The same measure for GGCACGUCUGGACAACAUCTT against Cd22: -0.707; for GGGAAACAAAAAGCAGAUATT against Ccdc47: 0.325.
Turning to GGAACCUUCAGAGCGACUUTT against Trib3, the z-score is 0.224.
As to CCAGUUCCGGUCAGAUUAUTT against Gnal, the z-score is -1.55.
Then GCACUGUCGCAUCAUCAGATT against D230025D16Rik, with 1.83; and GGGUUCAAUAACCACAUCATT against Ttc13, with -2.13 (active).
Then CCUCAAUUAUACCAAGAUUTT against Mapre3, with -1.28; and GGAGUAGCAAAGAACUGCUTT against Arpc4, with -0.762.
The same measure for “GCUGAGACCCAGAUGCAAUTT against Mal”: 0.858.
GGCUAUCUGAUUUUUGUUGTT against Nlrp3: the z-score is -0.0259.
The same measure for GGCUUUUAUUUUCUGGGAUTT against Barhl1: 2.4 (active).
Then GUACCUGAACUCAACUGAGTT against Ffar2, with -0.0572.
As for GGUAAUUUGUAAGGAACCCTT against Rpusd2, the z-score is -0.881.
Then CCAAAGAGAUAUCCCUCCCTT against Olfr1350, with -0.283.
The same measure for GGAACGCAAGAACAGAAUGTT against Rps24: 0.585; for GGUACCAUAUGAGAGCUAATT against Tsr2: 2.7 (active).
The same measure for CGGGUGAGUGGAAAAACCATT against Atg9b: -0.282; for GGCUAGAAAGGGUCUCAAATT against Cyp3a25: -1.48.
On to GCAGUCUCACCUGAACAGATT against Eppin, for which the z-score was 0.43.
For the sequence “GGACCAUUAAACUAAAUGGTT against Tpte”, the z-score was -0.592.
For the sequence CCAUGUGUAAAGGGAGAAATT against Nxph2, the z-score is 0.893.
Then GGAAAGAAAUGAAUCAGUATT against Rnf216, with 0.882.
The same measure for CCUUCUAGUGCAUCAGUGGTT against Olfr890: -0.508; for GGUACUAGAUGACAAAAACTT against Cfap20: 0.436.
Then GGACAAUUCAGAGUGAUAGTT against Mog, with -2.21 (active).
Turning to GCUAAGUCGGAUGAUAGAATT against Ttc16, the z-score is -0.742.
As to CCACAAAGGAAUUCAUGAGTT against Dhx16, the z-score is -1.41.
In the case of GCAGCAGUAAUGAUGGAUCTT against Ncoa3, the z-score was 2.47 (active).
As for GGUCACACUUUCUUUGGAATT against Tcf25, the z-score is 0.775.
As to GGCAGUUCUUAAGUAAUCATT against Fem1al, the z-score was 0.924.
Then CCUUAUACCAUAGAGAACATT against Bfar, with 1.14.
For GGAAGAAGAAAGAUUCAAATT against Bcan, the z-score was -0.862.
Then GGGAGCUGAACACAAACACTT against Trav3-3, with 0.191; and GAUAUGUGCACAAUUCUGCTT against Vmn1r201, with -2.3 (active); and GGAGACAGUUCAGAAGUGGTT against Glp2r, with 0.0837.
The same measure for GGUAAAAUACUACCUGAGATT against Abca15: -0.0103; for AGUGCUCAUUAACUGUCGCTT against Snrpd2: -2.75 (active).
Then GCAUACCUAGGAAAAAACUTT against Ednra, with 0.524; and CGGUGAUAGUGGAGUUUGUTT against Olfr266, with 0.542.
With GGAGAAUCUGGUCUGGGUATT against Septin4, the z-score is 1.04.
The same measure for GCCCUUAGAGAGAAUUUAUTT against Lmo2: 0.63.
The same measure for GGACAAUGGUUCCUUGGAUTT against Cdc25c: 0.981.
For GGCUCAAGUAUGAGAAUGATT against Krt15, the z-score is -0.859.
The same measure for GGUCAUGGCUGGAUUUCUUTT against Olfr1462: -2.42 (active); for GGCUAAUGCUCCUUCAUGUTT against Myo18a: -0.439; for GCCUCAAUAAAUUGUCAGCTT against Slc25a17: -0.0131.
On to CACUGAACAGAUCAGAGCATT against Fam189b, for which the z-score was -2.44 (active).
In the case of GGAUGCUCAUGGACCUUUGTT against Olfr1122, the z-score was 0.931.
Then CCUCAUUUCCAAACUCAAATT against Fbxw13, with -0.491.
For CCAGGUGAAUUAAUAGUCUTT against Stk4, the z-score was 0.93.
Then CCAACGAAGCCAAUAAAUGTT against Pmis2, with -2.12 (active); and GCUUAUUUCGCCUAUGUGGTT against Slc24a2, with -1.11.
